Reference: PubChem BioAssay (EPA / NIEHS)
Results filed as inconclusive are left out. Some structures have more than one record in an assay (separate samples or runs), and their calls can disagree. Calls of active or inactive are those of the source. Rule for the calls, unless noted: active = hit-call score of the fitted dose curve at least 0.9, where 1 is the maximum; inactive = score below 0.9.

Key:
[1] = molecular target: Nuclear respiratory factor 1 (Homo sapiens) (UniProt Q16656); assay: ATG_NRF1_CIS: Attagene CIS-FACTORIAL HepG2 Assay for human Nuclear Respiratory Factor 1 (NRF1) Orphan Gene (AID 2282987); conditions: HepG2 NRF1 cis-element reporter, Attagene multiplex; actives raise or lower the signal
Chain of Nuclear respiratory factor 1 (Homo sapiens) (Q16656 whole entry, looked up): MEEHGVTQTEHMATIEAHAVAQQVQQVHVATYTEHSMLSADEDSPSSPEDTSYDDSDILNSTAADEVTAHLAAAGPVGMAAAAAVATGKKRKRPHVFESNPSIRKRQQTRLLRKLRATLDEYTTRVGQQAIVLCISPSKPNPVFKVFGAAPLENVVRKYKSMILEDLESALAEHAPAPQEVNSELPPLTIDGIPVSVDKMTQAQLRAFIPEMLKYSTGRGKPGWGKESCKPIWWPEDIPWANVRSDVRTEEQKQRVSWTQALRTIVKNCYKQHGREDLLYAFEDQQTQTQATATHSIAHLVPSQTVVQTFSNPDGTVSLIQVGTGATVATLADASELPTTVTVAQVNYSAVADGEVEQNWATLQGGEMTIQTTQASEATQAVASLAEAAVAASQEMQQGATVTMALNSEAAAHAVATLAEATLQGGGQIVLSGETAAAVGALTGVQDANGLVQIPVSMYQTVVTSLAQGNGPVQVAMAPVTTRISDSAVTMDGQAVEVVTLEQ
Summary of the method: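 Transcriptional reporter readout, one component of a 52-endpoint multiplexed HepG2 panel. Exposure 24 h; mRNA detected via RT-PCR and fluorescent capillary electrophoresis; fitting in both directions against DMSO.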

[2] = ATG_NFI_CIS: Attagene CIS-FACTORIAL HepG2 Assay for human Nuclear Factor I (NFI) (AID 2282989); conditions: HepG2 cis-regulatory reporter, NFI response element transcription; actives raise or lower the signal
Summary of the method: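 Endogenous TF activity in HepG2 cells transiently transfected with cis-element-driven multiplexed reporter units, read 24 h after dosing. Reporter mRNA quantified by RT-PCR, 6-FAM labelling, HpaI digestion and capillary electrophoresis; bidirectional fit versus DMSO.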

[3] = molecular target: Myc proto-oncogene protein (Homo sapiens) (UniProt P01106); assay: ATG_Myc_CIS: Attagene CIS-FACTORIAL HepG2 Assay for human Myelocytomatosis (Myc) Proto-Oncogene Transcription Factor (AID 2282990); conditions: HepG2, Attagene cis-reporter transcription factor activity; actives raise or lower the signal
Chain of Myc proto-oncogene protein (Homo sapiens) (P01106 whole entry, looked up): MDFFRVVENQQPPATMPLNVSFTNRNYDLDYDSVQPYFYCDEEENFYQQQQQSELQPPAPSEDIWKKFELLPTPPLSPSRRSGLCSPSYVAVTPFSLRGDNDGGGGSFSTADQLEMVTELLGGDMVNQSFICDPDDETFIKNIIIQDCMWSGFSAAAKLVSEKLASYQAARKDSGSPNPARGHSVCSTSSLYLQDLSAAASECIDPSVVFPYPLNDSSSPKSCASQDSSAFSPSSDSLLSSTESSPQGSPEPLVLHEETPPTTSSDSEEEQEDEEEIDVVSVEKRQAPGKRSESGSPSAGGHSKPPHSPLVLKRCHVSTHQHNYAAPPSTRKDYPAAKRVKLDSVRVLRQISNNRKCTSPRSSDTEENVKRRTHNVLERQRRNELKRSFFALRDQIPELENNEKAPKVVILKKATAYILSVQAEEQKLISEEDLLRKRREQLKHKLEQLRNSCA
Summary of the method: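 Cells of the HepG2 human liver line bear multiple cis-driven reporter transcription units. Reporter mRNA after 24 h exposure is reverse-transcribed, amplified, labelled and resolved by capillary electrophoresis, with gain- or loss-of-signal fitting relative to DMSO.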

[4] = ATG_NF_kB_CIS: Attagene CIS-FACTORIAL HepG2 Assay for human Nuclear Factor Kappa B (NF-kB) (AID 2282991); conditions: HepG2 Attagene cis-factorial NF-kB reporter mRNA; actives raise or lower the signal
Summary of the method: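 HepG2, transient multi-reporter transfection, cis promoter elements (endogenous TFs). 24 h exposure. Total RNA → RT → PCR → 6-FAM label → HpaI → CE. Gain/loss vs DMSO.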

[5] = ATG_NRF2_ARE_CIS: Attagene CIS-FACTORIAL HepG2 Assay for human Nuclear Factor Erythroid 2 Related Factor 2 (NFR2) response to Antioxidant Response Elements (ARE) (AID 2282992); conditions: HepG2 Attagene ARE/NRF2 reporter, transcription factor activity; actives raise or lower the signal
Summary of the method: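 Endogenous transcription factor activity read out as reporter transcript levels (RT-PCR plus capillary electrophoresis, fluorescence) in transiently transfected HepG2 cells. Measured at 24 h after dosing; gain or loss of signal fitted versus DMSO.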

[6] = ATG_Oct_MLP_CIS: Attagene CIS-FACTORIAL HepG2 Assay for human Octamer-Binding Transcription Factor (Oct) (AID 2282993); conditions: HepG2 Attagene cis-factorial Oct reporter, mRNA; actives raise or lower the signal
Summary of the method: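 HepG2 cells transiently transfected with cis-element-driven reporter transcription units (endogenous TF activity); 24 h compound exposure. Reporter mRNA quantified by RT-PCR, 6-FAM labelling, HpaI digestion and capillary electrophoresis; bidirectional fit versus DMSO baseline.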

[7] = molecular target: Cellular tumor antigen p53 (Homo sapiens) (UniProt P04637); assay: ATG_p53_CIS: Attagene CIS-FACTORIAL HepG2 Assay for human p53 Transcription Factor (AID 2282994); conditions: HepG2 p53 cis-element reporter, Attagene mRNA; actives raise or lower the signal
Chain of Cellular tumor antigen p53 (Homo sapiens) (P04637 whole entry, looked up): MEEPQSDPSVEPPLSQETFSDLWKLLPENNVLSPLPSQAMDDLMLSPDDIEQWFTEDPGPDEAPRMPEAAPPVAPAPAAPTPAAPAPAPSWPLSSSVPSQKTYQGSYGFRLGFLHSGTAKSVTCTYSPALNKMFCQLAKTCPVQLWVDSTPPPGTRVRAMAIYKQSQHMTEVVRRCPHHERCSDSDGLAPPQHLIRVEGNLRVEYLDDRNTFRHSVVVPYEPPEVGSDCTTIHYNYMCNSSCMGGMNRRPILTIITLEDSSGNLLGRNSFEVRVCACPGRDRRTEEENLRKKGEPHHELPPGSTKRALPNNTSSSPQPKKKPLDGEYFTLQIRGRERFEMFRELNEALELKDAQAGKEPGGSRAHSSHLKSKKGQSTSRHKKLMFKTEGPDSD
Summary of the method: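 Endogenous p53 activity read in transiently transfected HepG2 from a cis-element-driven reporter transcript after 24 h exposure. RNA reverse-transcribed, PCR-amplified, fluorescently labelled and sized by capillary electrophoresis; gain or loss fitted against DMSO baseline.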

[8] = BSK_3C_TissueFactor: BioMAP Diversity Plus: 3C Assay for Tissue Factor Biomarker Activity (AID 2282997); conditions: BioMAP 3C HUVEC, tissue factor biomarker readout; actives raise or lower the signal
Summary of the method: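 In this endothelial system, HUVEC are treated for 24 h and Tissue Factor is assessed by ELISA, normalised to DMSO.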

[9] = BSK_3C_uPAR: BioMAP Diversity Plus: 3C Assay for Urokinase-type plasminogen activator receptor (uPAR) Biomarker Activity (AID 2282998); conditions: BioMAP 3C HUVEC, uPAR biomarker ELISA; actives raise or lower the signal
Summary of the method: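 Primary human umbilical vein endothelial cells, 3C system; surface uPAR measured by ELISA 24 h after dosing. Cytotoxicity via SRB total protein in parallel cultures; bidirectional fit against DMSO.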

[10] = BSK_3C_VCAM1: BioMAP Diversity Plus: 3C Assay for Vascular cell adhesion molecule 1 (VCAM1) Biomarker Activity (AID 2282999); conditions: BioMAP 3C HUVEC, VCAM1 ELISA, cytokine-stimulated; actives raise or lower the signal
Summary of the method: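 Activity fitted in both directions relative to DMSO, with ELISA measurement of the surface marker on primary HUVEC (3C) at 24 h post-treatment; parallel SRB staining (0.1% SRB, TCA-fixed, 560 nm) flagged overt cytotoxicity.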

[11] = BSK_4H_Eotaxin3: BioMAP Diversity Plus: 4H Assay for Eotaxin 3 Biomarker Activity (AID 2283000); conditions: primary human endothelial cells (HUVEC); actives raise or lower the signal
Summary of the method: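 ELISA quantitation of CCL26 (Eotaxin-3) protein from chemically dosed human vascular endothelial cells at 24 h; increases and decreases both scored relative to DMSO-treated baseline.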

[12] = molecular target: human Peroxisome Proliferator-activated Receptor alpha (PPARa), PPARA (gene 5465) (UniProt Q07869); assay: ATG_PPARa_TRANS: Attagene TRANS-FACTORIAL HepG2 Assay for human Peroxisome Proliferator-activated Receptor alpha (PPARa) (AID 2283001; active = hit-call score of the fitted dose curve at least 0.9, where 1 is the maximum;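 for AC50: potency for gain of reporter signal over DMSO so agonist or activator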)
Chain of human Peroxisome Proliferator-activated Receptor alpha (PPARa), PPARA (gene 5465) (Q07869 whole entry, looked up, the tested form may be a part): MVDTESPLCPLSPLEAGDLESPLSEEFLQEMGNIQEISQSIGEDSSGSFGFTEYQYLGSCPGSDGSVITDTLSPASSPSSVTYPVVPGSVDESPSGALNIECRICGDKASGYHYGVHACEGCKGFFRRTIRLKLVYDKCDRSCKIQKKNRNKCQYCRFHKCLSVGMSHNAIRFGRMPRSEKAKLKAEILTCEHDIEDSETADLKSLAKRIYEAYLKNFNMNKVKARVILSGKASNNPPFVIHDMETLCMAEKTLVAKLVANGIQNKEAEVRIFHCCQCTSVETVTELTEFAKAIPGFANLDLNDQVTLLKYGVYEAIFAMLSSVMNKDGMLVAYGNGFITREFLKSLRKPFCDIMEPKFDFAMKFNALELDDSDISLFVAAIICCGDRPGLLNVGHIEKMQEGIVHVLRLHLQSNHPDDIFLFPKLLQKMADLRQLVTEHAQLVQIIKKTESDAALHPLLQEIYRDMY
Summary of the method: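 Transfected HepG2 cells treated with test chemical for 24 h. RNA isolated, reverse-transcribed with oligo(dT), PCR-amplified, FAM-labelled and HpaI-digested. Fragments sized by capillary electrophoresis; gain-of-signal fit relative to DMSO.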

[13] = read-out: Intercellular Adhesion Molecule 1 (ICAM1), ICAM1 (gene 3383); assay: BSK_3C_ICAM1: BioMAP Diversity Plus: 3C Assay for Intercellular Adhesion Molecule 1 (ICAM1) Biomarker Activity (AID 2283003); conditions: primary human endothelial cells (HUVEC); actives raise or lower the signal
Summary of the method: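 Using DMSO as baseline, bidirectional curve fitting was applied to ICAM-1 ELISA signals from HUVEC in the 3C system, measured 24 h after compound addition.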

[14] = molecular target: human Retinoic Acid Receptor beta (RARb), RARB (gene 5915) (UniProt P10826); assay: ATG_RARb_TRANS: Attagene TRANS-FACTORIAL HepG2 Assay for human Retinoic Acid Receptor beta (AID 2283004; active = hit-call score of the fitted dose curve at least 0.9, where 1 is the maximum)
Chain of human Retinoic Acid Receptor beta (RARb), RARB (gene 5915) (P10826 whole entry, looked up, the tested form may be a part): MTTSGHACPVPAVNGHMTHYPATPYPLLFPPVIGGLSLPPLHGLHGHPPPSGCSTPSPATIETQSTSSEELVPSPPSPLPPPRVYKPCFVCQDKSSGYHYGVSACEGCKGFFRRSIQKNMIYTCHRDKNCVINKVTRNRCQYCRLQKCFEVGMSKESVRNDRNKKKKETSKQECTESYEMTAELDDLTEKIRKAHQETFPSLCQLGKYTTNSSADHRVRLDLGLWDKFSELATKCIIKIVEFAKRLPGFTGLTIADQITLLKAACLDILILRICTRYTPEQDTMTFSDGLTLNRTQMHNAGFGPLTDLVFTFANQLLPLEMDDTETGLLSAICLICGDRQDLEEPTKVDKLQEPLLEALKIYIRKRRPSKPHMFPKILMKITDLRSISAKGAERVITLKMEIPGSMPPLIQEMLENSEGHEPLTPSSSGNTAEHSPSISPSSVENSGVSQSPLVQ
Summary of the method: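 Fluorescent capillary-electrophoresis detection of GAL4-UAS reporter mRNA defines the endpoint, with induction over DMSO-treated wells scored as activity. Transiently transfected human hepatoma HepG2 cells expressing exogenous NR–Gal4 proteins are exposed to test chemicals for 24 h.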

[15] = molecular target: Retinoic acid receptor alpha (Homo sapiens) (UniProt P10276); assay: ATG_RARa_TRANS: Attagene TRANS-FACTORIAL HepG2 Assay for human Retinoic Acid Receptor alpha (RARa) (AID 2283005; active = hit-call score of the fitted dose curve at least 0.9, where 1 is the maximum)
Chain of Retinoic acid receptor alpha (Homo sapiens) (P10276 whole entry, looked up, the tested form may be a part): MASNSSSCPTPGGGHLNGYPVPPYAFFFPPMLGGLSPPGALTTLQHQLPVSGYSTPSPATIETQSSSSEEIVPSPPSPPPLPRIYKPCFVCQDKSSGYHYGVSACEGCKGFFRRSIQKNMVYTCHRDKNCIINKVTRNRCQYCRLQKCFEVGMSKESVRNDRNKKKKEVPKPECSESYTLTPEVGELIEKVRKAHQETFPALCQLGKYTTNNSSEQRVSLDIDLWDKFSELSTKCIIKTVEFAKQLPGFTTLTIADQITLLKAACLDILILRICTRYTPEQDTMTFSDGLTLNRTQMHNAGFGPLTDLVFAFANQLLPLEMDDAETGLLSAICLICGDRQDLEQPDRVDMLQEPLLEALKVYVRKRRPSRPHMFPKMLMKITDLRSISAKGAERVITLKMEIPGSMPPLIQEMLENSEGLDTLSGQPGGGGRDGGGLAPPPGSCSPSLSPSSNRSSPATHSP
Summary of the method: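 Reporter transcripts, measured by RT-PCR with fluorescent labeling and capillary electrophoresis after 24 h dosing, reflect activity of an exogenous human RARa–GAL4 fusion in transiently transfected HepG2. Fitted for increase relative to DMSO.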

[16] = BSK_3C_Proliferation: Cell Proliferation Assessment in the BioMAP Diversity Plus: 3C Assay (AID 2283006); conditions: primary human endothelial cells (HUVEC);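 for AC50: potency may reflect either rise or fall in cell number versus DMSO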
Summary of the method: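 Measured here: sulforhodamine B (0.1%) staining of TCA-fixed sub-confluent umbilical vein endothelial cultures 48 h post-dosing, absorbance 560 nm. DMSO served as negative control and baseline; both signal gain and loss were modelled.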

[17] = molecular target: Peroxisome proliferator-activated receptor gamma (Homo sapiens) (UniProt P37231); assay: ATG_PPARg_TRANS: Attagene TRANS-FACTORIAL HepG2 Assay for human Peroxisome Proliferator-activated Receptor-gamma (PPARg) (AID 2283007; active = hit-call score of the fitted dose curve at least 0.9, where 1 is the maximum)
Chain of Peroxisome proliferator-activated receptor gamma (Homo sapiens) (P37231 whole entry, looked up): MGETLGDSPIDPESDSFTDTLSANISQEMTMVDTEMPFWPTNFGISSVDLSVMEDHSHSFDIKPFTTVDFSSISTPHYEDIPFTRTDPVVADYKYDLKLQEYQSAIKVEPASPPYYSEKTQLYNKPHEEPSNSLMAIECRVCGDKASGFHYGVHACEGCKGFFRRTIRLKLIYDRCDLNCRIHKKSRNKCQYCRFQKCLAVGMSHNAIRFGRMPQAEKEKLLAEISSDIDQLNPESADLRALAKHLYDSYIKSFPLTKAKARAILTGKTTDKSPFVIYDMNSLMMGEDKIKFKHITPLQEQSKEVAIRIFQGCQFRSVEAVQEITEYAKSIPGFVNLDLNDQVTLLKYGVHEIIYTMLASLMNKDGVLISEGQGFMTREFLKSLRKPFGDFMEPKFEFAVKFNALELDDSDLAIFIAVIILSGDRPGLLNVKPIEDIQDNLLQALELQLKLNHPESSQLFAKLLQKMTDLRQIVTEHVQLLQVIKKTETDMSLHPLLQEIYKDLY
Summary of the method: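 Multiplexed reporter transcription units in HepG2, 24 h dosing, reporter transcripts quantified by fluorescent RT-PCR and capillary electrophoresis. Increase over DMSO scored.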

[18] = molecular target: Nuclear receptor subfamily 1 group I member 2 (Homo sapiens) (UniProt O75469); assay: ATG_PXR_TRANS: Attagene TRANS-FACTORIAL HepG2 Assay for human Pregnane X Receptor (PXR) (AID 2283008; active = hit-call score of the fitted dose curve at least 0.9, where 1 is the maximum)
Chain of Nuclear receptor subfamily 1 group I member 2 (Homo sapiens) (O75469 whole entry, looked up, the tested form may be a part): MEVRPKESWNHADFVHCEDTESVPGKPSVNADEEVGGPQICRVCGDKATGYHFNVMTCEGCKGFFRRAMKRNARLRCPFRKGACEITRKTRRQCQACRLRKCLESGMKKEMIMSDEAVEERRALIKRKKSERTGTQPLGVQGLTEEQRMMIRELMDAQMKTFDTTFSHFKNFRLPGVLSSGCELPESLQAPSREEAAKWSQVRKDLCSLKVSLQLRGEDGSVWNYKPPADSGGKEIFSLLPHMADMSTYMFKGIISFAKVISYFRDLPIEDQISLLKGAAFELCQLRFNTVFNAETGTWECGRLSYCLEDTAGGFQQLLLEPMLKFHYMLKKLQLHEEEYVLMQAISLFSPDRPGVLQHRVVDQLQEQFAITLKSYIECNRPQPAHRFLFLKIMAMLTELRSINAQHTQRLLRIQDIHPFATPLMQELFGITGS
Summary of the method: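 Transactivation by exogenous PXR–GAL4 fusion measured as reporter transcript induction after 24 h compound treatment of transfected human HepG2 cells. Read-out via RT-PCR and capillary electrophoresis of labelled fragments, fitted upward relative to DMSO.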

[19] = molecular target: human Retinoic Acid Receptor gamma (RARg), RARG (gene 5916) (UniProt P13631); assay: ATG_RARg_TRANS: Attagene TRANS-FACTORIAL HepG2 Assay for human Retinoic Acid Receptor gamma (RARg) (AID 2283009; active = hit-call score of the fitted dose curve at least 0.9, where 1 is the maximum)
Chain of human Retinoic Acid Receptor gamma (RARg), RARG (gene 5916) (P13631 whole entry, looked up, the tested form may be a part): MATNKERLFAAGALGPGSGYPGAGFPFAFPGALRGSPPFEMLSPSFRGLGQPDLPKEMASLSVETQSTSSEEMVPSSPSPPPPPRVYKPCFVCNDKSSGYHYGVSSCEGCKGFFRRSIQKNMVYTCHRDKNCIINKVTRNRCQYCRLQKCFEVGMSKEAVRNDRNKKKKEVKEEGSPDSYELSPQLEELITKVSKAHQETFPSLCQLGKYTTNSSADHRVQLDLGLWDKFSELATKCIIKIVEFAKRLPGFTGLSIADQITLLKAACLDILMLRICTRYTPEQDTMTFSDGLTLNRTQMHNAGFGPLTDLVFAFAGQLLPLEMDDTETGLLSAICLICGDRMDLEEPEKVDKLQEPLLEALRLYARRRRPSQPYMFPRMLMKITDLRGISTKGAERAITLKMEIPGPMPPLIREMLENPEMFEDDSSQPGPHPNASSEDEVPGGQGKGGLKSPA
Summary of the method: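 Gain-of-signal relative to DMSO is reported from fluorescent capillary electrophoresis of RT-PCR reporter products. These came from HepG2 cells expressing transfected RARg-GAL4 chimeras with UAS reporters, harvested 24 h after dosing.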

[20] = molecular target: human Peroxisome Proliferator-activated Receptor delta (PPARd), PPARD (gene 5467) (UniProt Q03181); assay: ATG_PPARd_TRANS: Attagene TRANS-FACTORIAL HepG2 Assay for human Peroxisome Proliferator-activated Receptor delta (PPARd) (AID 2283002; active = hit-call score of the fitted dose curve at least 0.9, where 1 is the maximum)
Chain of human Peroxisome Proliferator-activated Receptor delta (PPARd), PPARD (gene 5467) (Q03181 whole entry, looked up): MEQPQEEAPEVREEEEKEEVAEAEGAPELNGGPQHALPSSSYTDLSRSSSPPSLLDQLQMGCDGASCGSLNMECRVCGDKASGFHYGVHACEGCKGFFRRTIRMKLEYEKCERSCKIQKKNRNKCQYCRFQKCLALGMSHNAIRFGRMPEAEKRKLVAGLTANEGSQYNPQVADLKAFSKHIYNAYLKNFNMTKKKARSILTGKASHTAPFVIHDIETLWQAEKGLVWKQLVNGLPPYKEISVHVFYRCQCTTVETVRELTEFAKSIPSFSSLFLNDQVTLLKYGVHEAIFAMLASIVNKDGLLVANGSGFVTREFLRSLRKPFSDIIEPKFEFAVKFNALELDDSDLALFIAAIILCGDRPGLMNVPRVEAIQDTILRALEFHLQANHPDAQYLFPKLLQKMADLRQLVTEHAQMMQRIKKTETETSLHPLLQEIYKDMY
Summary of the method: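 Cell-based TRANS reporter: HepG2, transient MRTU transfection, 24 h exposure. Readout = reporter mRNA (RT-PCR/CE, 6-FAM). Gain-of-signal fit vs DMSO control.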

Measured: AC50

NC(=O)C(F)(F)C(F)(F)C(F)(F)C(F)(F)C(F)(F)C(F)(F)C(F)(F)F
active: [12] 86.9 µM
not listed: [20]
inactive: all other assays above

CCCC(=O)OCC(COC(=O)CCC)OC(=O)CCC
inactive: [1] | [2] | [3] | [5] | [6]
active: [4] 44.7 µM | [7] 89.1 µM

C[Si](Cl)(Cl)CCC(F)(F)C(F)(F)C(F)(F)C(F)(F)C(F)(F)C(F)(F)F
not listed: [17] | [18] | [19]
inactive: all other assays above

O=S(=O)(OCC(F)(F)F)C(F)(F)C(F)(F)C(F)(F)C(F)(F)F
active: [4] 62.7 µM | [5] 45.6 µM | [7] 89.1 µM | [9] 38.5 µM | [17] 107 µM
inactive: [1] | [2] | [3] | [6] | [8] | [9] | [10] | [11] | [12] | [13] | [14] | [16] | [18]

CC(C)CCCC(C)CCO (centres undefined)
active: [8] 36.4 µM | [9] 26.7 µM | [10] 33.9 µM | [11] 36.5 µM | [13] 35.5 µM | [16] 30.4 µM
not listed: [14] | [15] | [19]
inactive: all other assays above

NCC(F)(F)C(F)(F)C(F)(F)C(F)(F)C(F)(F)C(F)(F)F
not listed: [19]
inactive: all other assays above

O=C(O)CCC(F)(F)C(F)(F)C(F)(F)C(F)(F)C(F)(F)C(F)(F)C(F)(F)F
active: [5] 94.9 µM | [7] 204 µM | [17] 150 µM
not listed: [14] | [15] | [19]
inactive: all other assays above
